Inconclusive results are not listed. Active and inactive are the calls of the source. The calls were made as follows, unless noted: active = hit-call score of the fitted dose curve at least 0.9, where 1 is the maximum; inactive = score below 0.9.
Key:
[1] = ACEA_ER_80hr: ACEA Biosciences xCELLigence Real-Time Cell Analysis on Estrogen Receptor Agonism for Proliferation (AID 2282667; active = hit-call score of the fitted dose curve at least 0.9, where 1 is the maximum); settings: T47D proliferation, impedance (xCELLigence), 80 h
Summary of the method: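 Cell-growth kinetics were measured by impedance in T47D cells treated continuously with compound (top 100 uM final, 1:4 steps, 8 points). Activity at 80 h was scored as signal gain over the DMSO baseline.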

[2] = ATG_CRE_CIS: Attagene CIS-FACTORIAL HepG2 Assay for human cAMP Responsive Element (CRE) binding protein 3 (AID 2282926); settings: HepG2 CRE cis-reporter, Attagene multiplexed mRNA; actives raise or lower the signal
Summary of the method: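 We dosed HepG2 cells bearing multiple cis-promoter reporter units for 24 h and measured reporter mRNA by RT-PCR with capillary electrophoresis detection. Bidirectional concentration-response fitting used DMSO as negative control.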

[3] = biological target: CCAAT/enhancer-binding protein beta (Homo sapiens) (UniProt P17676); test: ATG_C_EBP_CIS: Attagene CIS-FACTORIAL HepG2 Assay for human CCAAT/Enhancer Binding Protein (C/EBP) beta (AID 2282927); settings: HepG2 Attagene cis-factorial transcription factor reporter; actives raise or lower the signal
Summary of the method: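 Chemical-treated HepG2 cells (24 h) bearing cis-regulated reporter constructs were processed for total RNA, then reverse transcription, PCR amplification, fluorescent primer extension and fragment analysis; gain- and loss-of-signal were fitted against DMSO.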

[4] = ATG_CMV_CIS: Attagene CIS-FACTORIAL HepG2 Assay for human CMV (Internal Marker) (AID 2282928); settings: HepG2 CMV promoter reporter, transcription factor profiling; actives raise or lower the signal;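 also: endpoint acts as a background internal control marker rather than a target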
Summary of the method: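 Cell system: HepG2, transiently transfected multiple reporter units under cis promoters. Exposure: 24 h. Detection: RT-PCR, FAM labeling, HpaI digestion, capillary electrophoresis. Analysis: bidirectional, DMSO baseline.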

[5] = ATG_DR4_LXR_CIS: Attagene CIS-FACTORIAL HepG2 Assay for human Liver X Receptor (LXR), DR4 submotif (AID 2282929); settings: HepG2 Attagene DR4 cis-reporter, mRNA transcription; actives raise or lower the signal
Summary of the method: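 Measures endogenous transcription factor activity via a DR4-driven reporter transcript in human HepG2 cells. Compounds incubated 24 h; mRNA quantified by RT-PCR and capillary electrophoresis, analysed as gain or loss of signal versus DMSO.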

[6] = biological target: Aryl hydrocarbon receptor (Homo sapiens) (UniProt P35869); test: ATG_Ahr_CIS: Attagene CIS-FACTORIAL HepG2 Assay for human Aryl Hydrocarbon Receptor (Ahr) (AID 2282930); settings: HepG2 AhR cis-factorial reporter transcription; actives raise or lower the signal
Summary of the method: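 Following 24 h of chemical dosing, transfected HepG2 liver cells with cis-driven reporter units were lysed for RNA; reporter mRNA was quantified via RT-PCR and capillary electrophoresis, and responses fitted bidirectionally from DMSO.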

[7] = ATG_AP_1_CIS: Attagene CIS-FACTORIAL HepG2 Assay for human Activator Protein 1 (AP-1) (AID 2282931); settings: HepG2 Attagene cis-factorial AP-1 reporter mRNA; actives raise or lower the signal
Summary of the method: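 Bidirectional concentration-response fitting against DMSO controls. Underlying signal: reporter mRNA from cis-promoter constructs in transiently transfected HepG2, measured after 24 h by RT-PCR and capillary electrophoresis.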

[8] = ATG_AP_2_CIS: Attagene CIS-FACTORIAL HepG2 Assay for human Activator Protein 2 (AP-2) (AID 2282932); settings: HepG2 AP-2 cis-reporter, Attagene transcription factor profiling; actives raise or lower the signal
Summary of the method: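 HepG2 cells were transiently transfected with multiple cis-promoter reporter transcription units and dosed for 24 h. Reporter mRNA was measured by RT-PCR with capillary electrophoresis fluorescence; bidirectional fits relative to DMSO baseline.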

[9] = ATG_BRE_CIS: Attagene CIS-FACTORIAL HepG2 Assay for human Bone Morphogenetic Protein (BMP) Response Element (BRE) (AID 2282933); settings: HepG2 BMP response element reporter, Attagene transcription factor profiling; actives raise or lower the signal
Summary of the method: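 Transient MRTU transfection of human HepG2 liver cells; 24 h compound treatment; total RNA isolated, reverse-transcribed, PCR-amplified, 6-FAM labelled, HpaI-cut, capillary electrophoresis. DMSO = negative control/baseline, bidirectional fit.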

[10] = biological target: Retinoic acid receptor alpha (Homo sapiens) (UniProt P10276); test: ATG_DR5_RAR_CIS: Attagene CIS-FACTORIAL HepG2 Assay for human Retinoic Acid Receptor Alpha (RARE), DR5 submotif (AID 2282934); settings: HepG2 Attagene cis-factorial RARE DR5 reporter, mRNA; actives raise or lower the signal
Summary of the method: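 Transfected HepG2 reporter cells are exposed to chemicals for 24 h. Then RNA is extracted and the DR5 element reporter transcript is measured by RT-PCR and capillary electrophoresis, with bidirectional curve fitting relative to DMSO.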

[11] = biological target: Transcription factor E2F1 (Homo sapiens) (UniProt Q01094); test: ATG_E2F_CIS: Attagene CIS-FACTORIAL HepG2 Assay for human E2F Transcription Factor 1 (AID 2282935); settings: HepG2 Attagene cis-reporter, E2F reporter RNA transcripts; actives raise or lower the signal
Summary of the method: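 HepG2 cells transiently transfected with multiplexed cis-element reporter units, dosed for 24 h. Reporter mRNA measured by RT-PCR, 6-FAM primer-extension labeling, HpaI digestion and capillary electrophoresis; bidirectional fit versus DMSO baseline.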

[12] = ATG_M_61_CIS: Attagene CIS-FACTORIAL HepG2 Assay for M61 Transcription Factor (Internal Marker) (AID 2282937); settings: HepG2 Attagene CIS-FACTORIAL M61 internal marker reporter; actives raise or lower the signal
Summary of the method: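 Fluorescence from labelled cDNA fragments, separated by capillary electrophoresis, quantifies reporter induction. HepG2 cells bearing transiently transfected cis-promoter MRTUs were incubated with test chemical for 24 h; DMSO defined baseline for gain/loss fitting.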

[13] = ATG_EGR_CIS: Attagene CIS-FACTORIAL HepG2 Assay for human Early Growth Response 1 (EGR1) (AID 2282938); settings: HepG2 Attagene CIS-FACTORIAL EGR reporter mRNA; actives raise or lower the signal
Summary of the method: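 Cell-based multiplex transcription assay: HepG2 carrying transfected cis-element reporter units, 24 h chemical treatment. Fluorescence from capillary electrophoresis of RT-PCR products gives mRNA levels; fitting is bidirectional relative to DMSO.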

[14] = ATG_M_19_CIS: Attagene CIS-FACTORIAL HepG2 Assay for M19 Transcription Factor (Internal Marker) (AID 2282939); settings: HepG2 Attagene CIS-FACTORIAL M19 internal marker reporter; actives raise or lower the signal
Summary of the method: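 Transfect HepG2 with MRTU reporter library → dose chemical, 24 h → isolate total RNA, reverse-transcribe with oligo(dT) → PCR, 6-FAM label, HpaI cut (2 h, 37 C) → capillary electrophoresis. Bidirectional fit vs DMSO.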

[15] = ATG_ERE_CIS: Attagene CIS-FACTORIAL HepG2 Assay for Estrogen Response Element (ERE) (AID 2282940); settings: HepG2 ERE cis-reporter, Attagene RNA transcript; actives raise or lower the signal
Summary of the method: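 Transient MRTU transfection of human HepG2; cis-element promoters; 24 h dosing; total RNA → RT (oligo dT) → PCR → 6-FAM primer extension → HpaI digest → CE fluorescence. Bidirectional fit, DMSO baseline.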

[16] = ATG_Ets_CIS: Attagene CIS-FACTORIAL HepG2 Assay for human Erythroblast Transformation Specific (ETS) (AID 2282941); settings: HepG2 ETS cis-reporter transcription, actives raise or lower the signal
Summary of the method: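 After transient cis-reporter transfection, HepG2 cells receive test chemical for 24 h. Reporter mRNA levels, measured by RT-PCR and capillary electrophoresis fluorescence, are analysed bidirectionally relative to the DMSO baseline.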

[17] = biological target: Hepatocyte nuclear factor 3-beta (Homo sapiens) (UniProt Q9Y261); test: ATG_FoxA2_CIS: Attagene CIS-FACTORIAL HepG2 Assay for human Forkhead box A2 (FOXA2) (AID 2282942); settings: HepG2 cis-reporter transcription factor activity, 24 h; actives raise or lower the signal
Summary of the method: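 In transiently transfected human HepG2 cells, promoter-driven reporter mRNA levels after 24 h chemical exposure are determined via RT-PCR with capillary electrophoresis. DMSO serves as baseline for bidirectional fitting.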

[18] = ATG_FoxO_CIS: Attagene CIS-FACTORIAL HepG2 Assay for human Forkhead box O (FoxO) (AID 2282943); settings: HepG2 Attagene cis-reporter, FoxO element, mRNA; actives raise or lower the signal
Summary of the method: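 24 h chemical exposure, HepG2 with transient cis-MRTU transfection. RNA extraction, oligo(dT) RT, reporter-specific PCR, primer-extension labelling, HpaI digestion, CE fragment analysis; bidirectional fit, DMSO baseline.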

[19] = ATG_GATA_CIS: Attagene CIS-FACTORIAL HepG2 Assay for human GATA Binding Protein (AID 2282944); settings: HepG2 GATA cis-element reporter, Attagene multiplex mRNA; actives raise or lower the signal
Summary of the method: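 Transient MRTU transfection, HepG2, 24 h compound exposure. Total RNA → oligo(dT) RT → PCR → 6-FAM primer extension → HpaI cut → CE. Bidirectional fit vs DMSO.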

[20] = ATG_E_Box_CIS: Attagene CIS-FACTORIAL HepG2 Assay for human Enhancer Box (E-box) (AID 2282936); settings: HepG2 E-box cis-reporter transcription, actives raise or lower the signal
Summary of the method: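 HepG2 cells transiently transfected with multiplexed cis-element reporter units sensing endogenous transcription factor activity; 24 h compound exposure. Reporter mRNA measured by RT-PCR, 6-FAM primer extension, HpaI digestion and capillary electrophoresis; bidirectional fit versus DMSO.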

Measured: AC50

Chain of Transcription factor E2F1 (Homo sapiens) (Q01094 whole entry, looked up): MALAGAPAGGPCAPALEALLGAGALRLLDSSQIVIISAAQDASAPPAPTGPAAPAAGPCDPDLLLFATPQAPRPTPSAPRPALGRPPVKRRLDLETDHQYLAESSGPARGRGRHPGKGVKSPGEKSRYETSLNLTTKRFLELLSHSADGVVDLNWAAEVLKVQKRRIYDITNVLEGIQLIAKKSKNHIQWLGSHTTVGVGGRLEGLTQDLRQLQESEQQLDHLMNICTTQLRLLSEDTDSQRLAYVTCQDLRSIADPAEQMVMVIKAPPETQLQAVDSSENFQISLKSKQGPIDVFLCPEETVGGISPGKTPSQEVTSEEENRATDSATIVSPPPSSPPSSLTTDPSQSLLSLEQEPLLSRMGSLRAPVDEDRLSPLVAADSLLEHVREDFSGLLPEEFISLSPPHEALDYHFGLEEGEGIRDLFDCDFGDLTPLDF
Chain of Aryl hydrocarbon receptor (Homo sapiens) (P35869 whole entry, looked up): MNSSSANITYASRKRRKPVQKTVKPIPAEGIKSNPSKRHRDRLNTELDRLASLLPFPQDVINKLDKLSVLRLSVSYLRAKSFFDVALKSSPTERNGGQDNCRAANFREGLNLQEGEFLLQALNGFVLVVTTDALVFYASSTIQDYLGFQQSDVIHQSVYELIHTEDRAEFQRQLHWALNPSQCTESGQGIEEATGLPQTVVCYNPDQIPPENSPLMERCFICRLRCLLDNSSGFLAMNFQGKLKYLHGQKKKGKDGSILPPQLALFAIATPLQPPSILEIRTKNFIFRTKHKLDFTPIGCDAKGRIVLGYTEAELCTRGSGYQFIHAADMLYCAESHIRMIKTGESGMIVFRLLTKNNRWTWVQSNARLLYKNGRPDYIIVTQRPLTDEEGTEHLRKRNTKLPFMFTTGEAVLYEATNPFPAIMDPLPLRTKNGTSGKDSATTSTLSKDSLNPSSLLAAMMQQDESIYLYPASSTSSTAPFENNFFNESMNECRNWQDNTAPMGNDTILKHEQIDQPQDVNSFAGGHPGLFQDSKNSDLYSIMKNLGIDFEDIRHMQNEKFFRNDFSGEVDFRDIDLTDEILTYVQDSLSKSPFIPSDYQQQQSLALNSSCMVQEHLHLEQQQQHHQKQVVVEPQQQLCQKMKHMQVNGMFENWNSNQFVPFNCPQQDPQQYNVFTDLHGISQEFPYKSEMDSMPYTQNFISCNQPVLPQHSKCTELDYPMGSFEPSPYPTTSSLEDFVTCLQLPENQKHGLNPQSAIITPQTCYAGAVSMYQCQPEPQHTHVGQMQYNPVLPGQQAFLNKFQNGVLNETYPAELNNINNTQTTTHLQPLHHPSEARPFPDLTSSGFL
Chain of Retinoic acid receptor alpha (Homo sapiens) (P10276 whole entry, looked up): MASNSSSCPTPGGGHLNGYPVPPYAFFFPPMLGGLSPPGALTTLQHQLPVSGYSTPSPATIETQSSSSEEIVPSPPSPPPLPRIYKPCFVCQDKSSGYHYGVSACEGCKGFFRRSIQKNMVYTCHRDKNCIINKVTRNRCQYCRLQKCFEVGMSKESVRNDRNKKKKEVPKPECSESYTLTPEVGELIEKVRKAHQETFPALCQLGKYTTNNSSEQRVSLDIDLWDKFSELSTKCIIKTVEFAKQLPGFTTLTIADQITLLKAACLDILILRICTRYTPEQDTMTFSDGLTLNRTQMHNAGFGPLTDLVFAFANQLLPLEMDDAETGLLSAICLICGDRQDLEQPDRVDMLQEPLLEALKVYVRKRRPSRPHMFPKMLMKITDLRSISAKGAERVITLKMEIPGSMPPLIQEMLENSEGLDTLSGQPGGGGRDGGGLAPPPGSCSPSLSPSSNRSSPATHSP
Chain of CCAAT/enhancer-binding protein beta (Homo sapiens) (P17676 whole entry, looked up, the tested form may be a part): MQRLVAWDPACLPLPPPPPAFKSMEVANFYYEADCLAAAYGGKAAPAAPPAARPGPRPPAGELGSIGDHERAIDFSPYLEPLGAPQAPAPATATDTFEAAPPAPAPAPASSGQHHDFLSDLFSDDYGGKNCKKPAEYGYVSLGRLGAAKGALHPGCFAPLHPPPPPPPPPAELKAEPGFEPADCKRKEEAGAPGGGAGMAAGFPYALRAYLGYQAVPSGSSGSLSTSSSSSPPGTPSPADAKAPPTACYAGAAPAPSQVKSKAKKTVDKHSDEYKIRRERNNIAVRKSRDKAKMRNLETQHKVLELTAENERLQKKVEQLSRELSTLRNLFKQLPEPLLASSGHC
Chain of Hepatocyte nuclear factor 3-beta (Homo sapiens) (Q9Y261 whole entry, looked up): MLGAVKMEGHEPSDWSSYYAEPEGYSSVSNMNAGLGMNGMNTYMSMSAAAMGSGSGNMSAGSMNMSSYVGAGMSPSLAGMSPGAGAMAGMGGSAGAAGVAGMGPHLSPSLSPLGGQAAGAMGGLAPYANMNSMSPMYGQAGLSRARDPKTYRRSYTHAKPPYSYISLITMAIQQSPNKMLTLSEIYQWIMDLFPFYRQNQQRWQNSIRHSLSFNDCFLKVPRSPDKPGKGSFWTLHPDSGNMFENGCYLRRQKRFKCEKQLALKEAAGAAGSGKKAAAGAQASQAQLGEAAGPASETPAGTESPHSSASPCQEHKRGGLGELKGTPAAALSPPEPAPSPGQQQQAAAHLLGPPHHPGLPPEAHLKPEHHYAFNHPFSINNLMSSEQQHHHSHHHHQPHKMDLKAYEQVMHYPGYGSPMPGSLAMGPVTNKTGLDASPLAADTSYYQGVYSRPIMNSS

Cc1c(C(=O)c2c[nH]n(C)c2=O)ccc(S(C)(=O)=O)c1C1=NOCC1
not listed: [20]
inactive: all other assays above

CCCC=C(C=O)CC
active: [6] 100 µM
not listed: [10] | [13]
inactive: all other assays above

CCCCCCCCCC(C)=O
not listed: [12] | [18]
inactive: all other assays above

CCC(=O)C1CC(C(C)C)CC=C1C (stereo not drawn)
not listed: [10]
inactive: all other assays above

C=C(C)C(=O)OCCOC(=O)C(=C)C
not listed: [10]
inactive: all other assays above

CCCCOCC(C)O (stereo not drawn)
active: [1] 0.129 µM
not listed: [12] | [18]
inactive: all other assays above

COc1cc(O)c(C(=O)c2ccccc2)cc1S(=O)(=O)O
active: [15] 56 µM
not listed: [13] | [16]
inactive: all other assays above

O=c1c(O)c(-c2ccc(O)cc2O)oc2cc(O)cc(O)c12
active: [1] 47.5 µM | [9] 19.3 µM | [15] 0.65 µM
not listed: [12]
inactive: all other assays above

Nc1ccc(Cl)c(N)c1
active: [6] 6.09 µM
not listed: [10] | [18]
inactive: all other assays above

Cc1cccc(C(C)(C)C)c1O
not listed: [12]
inactive: all other assays above

C1CCSC1
not listed: [13] | [16]
inactive: all other assays above

[Cl][Sc]([Cl])[Cl]
active: [6] 0.188 µM
not listed: [10]
inactive: all other assays above

CC(C)CC(=O)OCc1ccccc1
not listed: [20]
inactive: all other assays above

CN1CCN(C)CC1
not listed: [20]
inactive: all other assays above

Cc1ccccc1CCO
not listed: [12] | [20]
inactive: all other assays above
